Test: compounds binding Alexa647 anti-His antibody – biochemical, small-molecule microarray, 635 nm fluorescence, artefact control for SMM control protein annotation, primary screen (AID 1128);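 note: score merges feature fluorescence with signal-to-noise for each printed compound spot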
Conditions: higher = more signal

Structure (SMILES)	composite z-score
CC(C)CCN1CCc2nc(COc3ccccc3)c3c(c2C1)CO[C@@H](C)C3	0.683
O=C(NN=C1C[C@@H](O)[C@@H](O)[C@@H]2[C@@H]3C(=O)N(Cc4ccccc4)C(=O)[C@@H]3CC[C@@H]12)OCc1ccccc1	0.298
CO[C@@H]1COC(=O)[C@@H](C)COC(=O)[C@@H](C)NC(=O)CC=C[C@@H]1C	0.548
CO[C@@H]1COC(=O)CC=C[C@@H](C)[C@@H]2C=C[C@H](O)[C@@H](COC(=O)CC=C[C@H]1C)O2	-0.143
COC(=O)[C@@H]1CC[C@H](C)[C@@H](c2ccc(C)cc2)N1C(=O)c1ccc(C=NO[C@H](C)c2cn([C@H](CO)Cc3ccccc3)nn2)cc1	0.762
CCC=CCCC(OC(=O)c1ccc(Br)cc1)C1=CCCCC1=O (stereo not drawn)	0.164
CO[C@H]1COC(=O)[C@@H](C)COC(=O)[C@H](COCc2ccccc2)NC(=O)CC=C[C@H]1C	-1.43
CCOC(=O)CCN1C(=O)[C@H]2[C@H]3[C@H](O)[C@H](O)CC(=NOCC(C)C)[C@H]3CC[C@H]2C1=O	-0.0537
C#CCCCON=C1C[C@@H](O)[C@@H](O)[C@@H]2[C@@H]3C(=O)N(CC)C(=O)[C@@H]3CC[C@@H]12	0.399
CON=C1[C@H]2CCn3c(=O)n(-c4ccccc4)c(=O)n3[C@H]2[C@H](O)[C@@H]2O[C@H]12	1.95
CC(C)=CCCC(C)=CCON=C1C[C@@H](O)[C@@H](O)[C@@H]2[C@@H]3C(=O)N(C(C)(C)C)C(=O)[C@@H]3CC[C@@H]12	0.696
CC(C)(C)N1C(=O)[C@H]2[C@H]3[C@H](O)[C@H](O)CC(=O)[C@@H]3CC[C@H]2C1=O	-0.0303
CC(=O)OC[C@H]1O[C@H](CC=NO[C@H](C)c2cn([C@H](CO)Cc3ccccc3)nn2)C=C[C@@H]1OC(C)=O	0.499
C=Cc1ccc([C@H]2N[C@H](C(=O)O)CC[C@@H]2C)cc1	0.126
O=C(C=Cc1ccc2c(c1)OCO2)c1ccc(F)cc1	0.877
C[C@@H]1CC[C@H]2C(=O)O[C@@H](Cc3ccccc3)CN2[C@H]1c1ccc(Br)cc1	2.07
C=CC1=C[C@H](O)[C@@H]2O[C@@H]2C12OCCCO2	0.837

Structure (SMILES)	composite z-score
CCN1C(=O)[C@H]2[C@H]3[C@H](O)[C@H](O)CC(=NO[C@@H](C)c4cn([C@H](CO)Cc5ccccc5)nn4)[C@@H]3CC[C@H]2C1=O	3.32
CCOC(=O)[C@H](Cc1ccccc1)NC(=O)CCC1CC(OC(=O)NCc2ccc3c(c2)OCO3)CC2(CCCC(COC(=O)NCCC(C)C)O2)O1 (stereo partly drawn)	0.408
O=C1[C@H]2[C@H]3[C@H](O)[C@H](O)CC(=NOC[C@@H](O)COCc4ccco4)[C@H]3CC[C@H]2C(=O)N1C[C@@H]1CCCO1	0.605
CC(C)=NO[C@H](C)c1cn([C@H](CO)Cc2ccccc2)nn1	1.28
O=C1CCCC=C1C(O)CCCCBr (stereo not drawn)	3.06
COC(=O)CC=C[C@@H](C)[C@@H](C=NOC[C@@H](O)[C@H]1O[C@@H]2OC(C)(C)O[C@@H]2[C@H]1O)NS(=O)(=O)c1ccc(C)cc1	1.93
CCOC(=O)[C@H](Cc1ccccc1)NC(=O)CCC1CC(OC(=O)NCCc2ccc(F)cc2)CC2(CCCC(COC(=O)NCc3ccccc3)O2)O1 (stereo partly drawn)	0.704
COC(=O)CC=C[C@@H](C)[C@@H](C=NOC(C)CN1CCCc2nc(C)c(C)cc21)OC (stereo partly drawn)	0.333
O=C1CCCC=C1C(O)CCOC(c1ccccc1)(c1ccccc1)c1ccccc1 (stereo not drawn)	-0.545
C[C@@H]1C=CCC(=O)OC[C@H]2O[C@@H](C=C[C@@H]2O)[C@H](C)C=CCC(=O)OC1	0.341
CO[C@@H]1C=CCC(=O)N[C@@H](C)C(=O)OC[C@@H](OC)[C@H](C)CCCC(=O)OC[C@H]1C	2.07
Cc1ccc(S(=O)(=O)OC[C@H]2CN3[C@H](c4ccc(Br)cc4)[C@@H](C)CC[C@H]3C(=O)O2)cc1	0.924
CC(C)=CCCC(C)=CCON=C1C[C@@H](O)[C@@H](O)[C@@H]2[C@@H]3C(=O)N(C4CCCCC4)C(=O)[C@@H]3CC[C@@H]12	-0.216
O=C1C=C[C@@H](O)[C@@H]2[C@@H]3C(=O)N(C[C@@H]4CCCO4)C(=O)[C@@H]3CC[C@@H]12	0.518
CCOC(=O)[C@H](CC(C)C)NC(=O)CCC1CC(OC(=O)NCc2cccc3ccccc23)CC2(CCCC(COC(=O)NCCCN3CCCC3=O)O2)O1 (stereo partly drawn)	0.551
Cc1ccc(S(=O)(=O)N[C@H]2COC(=O)CC=C[C@@H](C)COC(=O)CC=C[C@@H]2C)cc1	-0.142

— PubChem BioAssay
